RECQ1 inh: qHTS Assay for Inhibitors of RecQ-Like Dna Helicase 1 (RECQ1). ATP-dependent DNA helicase Q1 (Homo sapiens), P46063. RECQ1 DNA unwinding, red fluorescence kinetic read. Potency, µM (highest dose often 57.3 µM), hits mostly inhibitors. actives 0.54% (n = 240,000). AID 2549, 2010; also: nearly all actives have a fitted effect of over 30% in size
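50 nM RECQ1T1 preincubated 15 min with compound in Tris pH 8.0 buffer with MgCl2, DTT, Tween-20 and 2.5 ug/ml poly(dI-dC); started with 200 nM TAMRA/BHQ-2 forked duplex and 2 mM ATP. Unwinding read as fluorescence (525/598 nm), two reads 2 h apart.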
PGK inhibitor: qHTS Assay to Find Inhibitors of Phosphoglycerate Kinase | actives 0.043% (n = 380,000) | PGK/GAPDH coupled, Kinase-Glo luminescence, 60 min | Potency, µM (doses to about 57.5 µM), hits mostly inhibitors | AID 602233, 2012; also: nearly all actives have a fitted effect of over 60% in size
Target sequence (P07378 whole entry, looked up): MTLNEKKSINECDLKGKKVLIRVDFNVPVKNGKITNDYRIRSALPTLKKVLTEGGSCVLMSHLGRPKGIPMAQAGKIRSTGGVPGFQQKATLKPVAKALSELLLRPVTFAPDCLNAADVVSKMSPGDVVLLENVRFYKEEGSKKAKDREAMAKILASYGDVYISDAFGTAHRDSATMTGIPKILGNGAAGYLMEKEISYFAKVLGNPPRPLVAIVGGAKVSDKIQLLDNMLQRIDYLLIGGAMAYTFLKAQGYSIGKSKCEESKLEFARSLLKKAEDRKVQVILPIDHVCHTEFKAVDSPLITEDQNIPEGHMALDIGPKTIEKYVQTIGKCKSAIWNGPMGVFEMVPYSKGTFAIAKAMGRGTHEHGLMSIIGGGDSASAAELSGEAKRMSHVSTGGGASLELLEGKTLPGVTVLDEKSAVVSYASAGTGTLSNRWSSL
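Recombinant glycosomal PGK reaction used 1,3-bisphosphoglycerate generated in-well by GAPDH (100nM final) in 100mM TEA pH 7.6, 5mM MgCl2, 0.01% Tween-20. After 60 minutes at room temperature, ATP was read by Kinase-Glo Plus luminescence end-point.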
BLM helicase inh: qHTS Assay for Inhibitors of Bloom's syndrome helicase (BLM); Potency, µM (top dose mostly 56.1 µM), usual class: inhibitors; actives 0.2% (n = 350,000); recombinant BLM DNA unwinding, fluorescence dequenching; AID 2528, 2010; also: nearly all actives have a fitted effect of over 35% in size
TDP1 block: qHTS Assay for Inhibitors of Tyrosyl-DNA Phosphodiesterase (TDP1); Tyrosyl-DNA phosphodiesterase 1 (Homo sapiens), Q9NUW8; recombinant TDP1, AlphaScreen DNA substrate cleavage; Potency, µM (titrated, usually from 130 µM), most hits filed as inhibitors; actives 0.28% (n = 350,000); AID 485290, 2010; also: nearly all actives have a fitted effect of over 40% in size
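Recombinant human Tdp1 (E. coli-expressed, 1 nM final) preincubated with compounds 15 min at room temperature, then 5'-biotin/3'-phosphotyrosine-FITC DNA substrate (15 nM final) added for 5 min. AlphaScreen beads (10 ug/ml final) added 10 min; cleavage lowers signal.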
APE1 inh: qHTS Assay for Inhibitors of the Human Apurinic/apyrimidinic Endonuclease 1 (APE1); recombinant APE1, TAMRA/BHQ-2 abasic DNA cleavage fluorescence; actives 0.35% (n = 350,000); AID 2517, 2012; DNA repair nuclease/redox regulator APEX1 (Homo sapiens), P27695; Potency, µM (top dose mostly 65.8 µM), actives largely listed as inhibitors; also: nearly all actives have a fitted effect of over 55% in size
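Substrate: short duplex with […] THF abasic site, 5'-TAMRA and 3'-BHQ-2, 50 nM final. APE1 at 0.75 nM, preincubated 15 min RT with compound. Fluorescence increase from first to third read measured activity.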
GLS inh: qHTS for Inhibitors of Glutaminase (GLS). AID 624170, 2012. actives 0.21% (n = 410,000). Potency, µM (series often up to 45.5 µM), actives largely listed as inhibitors. GLS enzymatic activity, qHTS titration. Glutaminase kidney isoform, mitochondrial (Homo sapiens), O94925
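hKGA in 45 mM KH2PO4 pH 8.2, 0.02% Tween-20 with pin-transferred compounds; 1 mM L-glutamine (stock) plus glutamate oxidase/HRP/Amplex Red coupling added. Fluorescence read initially and after 30 min at RT.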
Numbers stand for hits; – = inactive; ? = inconclusive; · = not tested or not shown; [ ] = dose if it differs, or a comment. Sampled rows, rich in hits. Any-hit rate of the full collection: about 0.85%. Calls follow the shape of the dose curve; as a rule, active = well fitted curve in the direction sought with a large enough effect; inconclusive = small, poorly fitted or top-dose-only effect, or another doubt; inactive = no such curve, though single readings can be large; an effect the other way counts as inactive or inconclusive.

SMILES	RECQ1 inh	PGK inhibitor	BLM helicase inh	TDP1 block	APE1 inh	GLS inh
O=C(NNC(=O)c1cc(-c2ccco2)nc2ccccc12)c1ccccc1	–	–	–	–	–	–
COc1cc(O)c(C(=O)/C=C/c2ccc(O)c(OC)c2)c(OC)c1	–	·	–	10µM	?	·
Nc1c(NC/C=C\COc2cc(CN3CCCCC3)ccn2)c(=O)c1=O	·	·	·	·	·	–
O=C(Nc1ccc2nsnc2c1)N1CCCCCC1	–	–	–	–	–	–
Cc1cc2c(N)cccc2nn1	–	–	5.62µM	–	–	–
O=C1C2CC=C(Cl)CC2C(=O)N1CCCCCCN1C(=O)C2CC=C(Cl)CC2C1=O (configuration not stated)	28µM	·	?	·	32µM	–
O=C(O)COc1ccc2c(c1)O/C(=C\c1ccco1)C2=O	·	28.2µM	–	·	13.4µM	10µM
CCN(CC)c1ccc(/C=N/N2CCOCC2)c(O)c1	–	–	–	–	–	13µM
N=C1C(c2nc3ccccc3c(=O)[nH]2)=C(O)CN1CCc1ccccc1	–	–	–	71µM	–	–
Cn1c(=O)n(Cc2ccco2)c(=N)c2c3c(sc21)CCC3	–	–	–	–	–	–
CCNc1cc(O)ccc1C	28.2µM	–	·	–	–	–
O=C(O)c1ccc(N2Cc3ccccc3C2)cc1O	–	–	–	–	–	4µM
Cc1ccc2[nH]c(=O)c3cc(C(=O)N4CCN(c5ccccc5)CC4)sc3c2c1	·	–	–	–	·	–
COc1cc(/C=C2/C(=O)c3cccc([N+](=O)[O-])c3C2=O)c(Br)cc1O	25.1µM	–	–	–	?	?
O=C(O)C1(C(=O)O)CCC1.[NH2-].[NH2-].[Pt+2]	–	·	–	–	11µM	·
O=C(N/N=C/c1cn(Cc2ccccc2)c2ccccc12)c1cc(O)cc(O)c1	·	?	–	–	15µM	–
Cc1cc2cc(C(=O)N3CCc4c([nH]c5ccccc45)C3c3ccccn3)ccc2o1 (configuration not stated)	–	–	–	–	–	–
O=C(O)c1cc(N2N=C(C(F)(F)F)/C(=C/C=C/c3ccco3)C2=O)ccc1Cl	–	?	?	–	–	8.91µM
C=C(C)C(=O)Nc1cccc(C2=NOC3(C2)C[C@H](C(N)=O)N(C(=O)c2ccccc2C(=O)c2ccccc2)C3)c1 (some centres not stated)	?	?	–	·	?	14.1µM
O=C(O)c1ccc(N/N=C/c2ccc(-c3cc(Cl)ccc3Cl)o2)cc1	–	–	–	70.8µM	?	–
CNc1cc2c(cc1S(=O)(=O)Nc1ccc(C)c(C)c1)CCC(=O)N2	·	·	·	–	·	·
S=c1[nH]nc(-c2ccccc2)n1/N=C/c1cccc(Cl)c1	·	–	–	·	–	–
Nc1ccc(S(=O)(=O)NCC(=O)OC2CCOC2=O)cc1[N+](=O)[O-] (configuration not stated)	·	–	·	25µM	?	–
C/C=C(\C)C(=O)Nc1cccc(C2=NOC3(C2)C[C@@H](C(N)=O)N(C(=O)c2ccccc2C(=O)c2ccccc2)C3)c1 (some centres not stated)	–	–	–	–	–	–
O=C(COc1ccc(Cl)cc1Cl)NC(=S)Nc1ccccc1C(=O)O	–	·	–	–	–	·
SMILES	RECQ1 inh	PGK inhibitor	BLM helicase inh	TDP1 block	APE1 inh	GLS inh
COc1ccc(CNc2nc(NCc3ccc(OC)cc3)c3ncn(C4CCCCC4)c3n2)cc1	–	·	–	–	–	·
C[C@H]1Cc2c(COc3ccccc3)nc3c(c2CO1)CN(C(=O)C1CCCCC1)CC3	–[11.5 µM]	·	–[12.4 µM]	–[12.3 µM]	–[12.4 µM]	·
C/C(=N\N1CCN(c2ccccc2)CC1)c1cccs1	–	–	–	·	–	–
COc1ccc(/C=C2\SC(=O)NC2=S)cc1OC	32µM	–	–	–	?	?
CN1/C(=C\C=C2/SC(=S)NC2=O)C(C)(C)c2ccccc21	32µM	–	?	–	25µM	–
O=C(COc1ccc(Cl)cc1Cl)Nc1ccc(C(=O)Nc2ccccc2C(=O)O)cc1	·	–	?	50µM	–	?
COc1ccc(OC)c(C2OCCC=CC2C)c1 (configuration not stated)	–[11.5 µM]	·	–[12.4 µM]	–[21 µM]	?	·
